According to the supplement of paper PMC10849652:
The full data set covers some 7,900 targets. This sample favours those with a hit. About 0.6% of all pairs of compound and target were hits.

Columns and labels:
Assay in all cases: log2 fold change, soluble protein after heating vs DMSO (PISA); higher = thermal stabilisation; K562 cells, 10 uM, 30 min; active = over 0.2 and 3.5 SD of the protein, either way, in both replicates (recomputed)
[1] = compound: CC[C@@H]1C(=O)N(C)c2cnc(Nc3ccc(C(=O)NC4CCN(C)CC4)cc3OC)nc2N1C1CCCC1
Method in brief: (§1)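 K562 cells at 2×10^6 cells/mL were exposed to 10 μM compound for 30 min, then aliquots were heated for 3 min across 48°C-58°C, pooled, and extracted in PBS containing 0.5% NP-40 at 4°C. The supernatant after 21,000xg for 90 min was taken as soluble protein and measured by TMTpro 16plex LC-MS/MS with channel sums equalised. Thermal stability is reported relative to control samples, with values from duplicates. Fold changes are given on a log2 scale.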

[2] = compound: CC[C@@H]1C(=O)N(C)c2cnc(Nc3ccc(C(=O)N[C@H]4CC[C@H](N5CCN(CC6CC6)CC5)CC4)cc3OC)nc2N1C(C)C [volasertib]
Method in brief: as §1

[3] = compound: CC[C@H](C)N1C=C(C2=C(C=C(C=C21)C3=CN=C(C=C3)N4CCNCC4)C(=O)NCC5=C(C=C(NC5=O)C)C)C
Method in brief: as §1

[4] = compound: CC[C@H](C)[C@@H](C(=O)N[C@@H]([C@@H](C)O)C(=O)N[C@@H](CC(C)C)C(=O)[C@]1(CO1)C)NC(=O)[C@H]([C@@H](C)CC)N(C)C(=O)C [epoxomicin]
Method in brief: as §1

[5] = compound: CCn1c(C(=O)N(C2CC2)C2CC2)cc2c3c(ncn3C)c(Nc3cc(C)n(C)n3)nc21
Method in brief: as §1

[6] = compound: CCn1cc(-c2ccnc3[nH]c(-c4cccc(CN(C)C)c4)cc23)c(-c2ccc(NC(=O)N(C)C)cc2)n1
Method in brief: as §1

[7] = compound: CN(C)CC(=O)Nc1ccc2[nH]c(=O)c3ccccc3c2c1
Method in brief: as §1

[8] = compound: CN(CCOC1=CC=C(C=C1)C[C@H]2C(=O)NC(=O)S2)C3=CC=CC=N3 (racemic) [rosiglitazone]
Method in brief: as §1

[9] = compound: CN1C2=C(C3=C1C(=O)N(N=C3)CC4=CC(=CC=C4)N)SC(=C2)S(=O)C
Method in brief: as §1

[10] = compound: CN1CCC(CNc2ccc3ncc(-c4cccc(OC(F)(F)F)c4)n3n2)CC1
Method in brief: as §1

Measured: log2 fold change

MAP1LC3B2 (UniProt A6NCE7)
inactive: [1] -0.074 | [2] -0.072 | [3] 0.05 | [4] 0 | [5] -0.003 | [6] 0.004 | [7] 0 | [8] 0.044 | [9] -0.015 | [10] 0.108

LSR (UniProt Q86X29)
inactive: [1] 0.109 | [2] 0.068 | [3] -0.02 | [4] -0.021 | [5] -0.013 | [6] 0.011 | [7] -0.033 | [8] 0.011 | [9] -0.001
active: [10] 0.214

MAPK12 (UniProt P53778)
inactive: [1] -0.097 | [2] 0.036 | [3] -0.128 | [4] 0.089 | [5] 0.182 | [6] -0.051 | [7] 0.009 | [8] -0.176 | [9] -0.097 | [10] -0.077

LUC7L (UniProt Q9NQ29)
inactive: [1] 0.006 | [2] -0.005 | [3] 0.005 | [4] -0.052 | [5] 0.048 | [6] 0.01 | [7] -0.043 | [8] -0.003 | [9] 0.108 | [10] 0.052

INTS7 (UniProt Q9NVH2)
inactive: [1] 0.035 | [2] -0.313 | [3] 0.1 | [4] -0.029 | [5] -0.119 | [6] -0.1 | [7] 0.038 | [8] 0.033 | [9] 0.069 | [10] 0.3

KIF13A (UniProt Q9H1H9)
inactive: [1] 0.007 | [2] -0.041 | [3] -0.003 | [4] 0.004 | [5] -0.05 | [6] -0.068 | [7] -0.026 | [8] 0.068 | [9] -0.012 | [10] 0.039

ME2 (UniProt P23368)
active: [2] 0.445
inactive: [1] 0.164 | [3] 0.006 | [4] 0.108 | [5] -0.012 | [6] -0.015 | [7] -0.002 | [8] 0.016 | [9] -0.02 | [10] 0.145

LARP4B (UniProt Q92615)
inactive: [1] 0.025 | [2] -0.15 | [3] 0.061 | [4] -0.037 | [5] -0.052 | [6] 0.073 | [7] 0.034 | [8] -0.02 | [9] 0.096 | [10] -0.218

LEO1 (UniProt Q8WVC0)
active: [2] -0.402
inactive: [1] -0.021 | [3] -0.013 | [4] -0.001 | [5] -0.007 | [6] -0.051 | [7] 0.121 | [8] 0.006 | [9] -0.033 | [10] -0.048

KCT2 (UniProt Q8NC54)
inactive: [1] -0.312 | [2] -0.076 | [3] -0.006 | [4] -0.063 | [5] 0.089 | [6] -0.03 | [7] 0.064 | [8] 0.009 | [9] -0.051 | [10] -0.037

MGST1 (UniProt P10620)
Sequence of UniProt P10620 (P10620 whole entry, looked up): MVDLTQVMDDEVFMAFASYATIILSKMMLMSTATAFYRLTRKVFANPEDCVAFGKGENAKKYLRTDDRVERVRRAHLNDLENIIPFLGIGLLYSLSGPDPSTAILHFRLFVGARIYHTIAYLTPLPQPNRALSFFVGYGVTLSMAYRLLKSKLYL
inactive: [1] 0.037 | [2] 0.039 | [3] -0.043 | [4] 0.003 | [5] -0.025 | [6] -0.158 | [7] 0.012 | [8] -0.037 | [9] -0.079 | [10] 0.086

MAP2K3 isoform 3 (UniProt P46734)
Sequence of UniProt P46734 (P46734 whole entry, looked up): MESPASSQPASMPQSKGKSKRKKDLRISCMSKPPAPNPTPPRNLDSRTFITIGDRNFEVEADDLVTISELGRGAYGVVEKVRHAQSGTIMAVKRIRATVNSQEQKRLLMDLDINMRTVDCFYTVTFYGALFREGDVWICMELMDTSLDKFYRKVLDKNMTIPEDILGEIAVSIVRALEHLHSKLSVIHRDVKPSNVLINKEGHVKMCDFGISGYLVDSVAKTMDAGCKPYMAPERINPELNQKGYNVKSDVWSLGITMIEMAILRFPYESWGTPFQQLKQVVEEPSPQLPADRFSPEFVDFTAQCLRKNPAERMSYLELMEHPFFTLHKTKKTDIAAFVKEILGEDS
inactive: [1] -0.041 | [2] -0.17 | [3] 0.09 | [4] -0.035 | [5] -0.017 | [6] 0.039 | [7] 0.038 | [8] 0.018 | [9] -0.054 | [10] -0.121

MFGE8 (UniProt Q08431)
inactive: [1] 0.061 | [2] 0.362 | [3] -0.007 | [4] -0.003 | [5] 0.063 | [6] -0.057 | [7] -0.103 | [8] -0.092 | [9] 0.114 | [10] 0.098

MED16 (UniProt Q9Y2X0)
Sequence of UniProt Q9Y2X0 (Q9Y2X0 whole entry, looked up): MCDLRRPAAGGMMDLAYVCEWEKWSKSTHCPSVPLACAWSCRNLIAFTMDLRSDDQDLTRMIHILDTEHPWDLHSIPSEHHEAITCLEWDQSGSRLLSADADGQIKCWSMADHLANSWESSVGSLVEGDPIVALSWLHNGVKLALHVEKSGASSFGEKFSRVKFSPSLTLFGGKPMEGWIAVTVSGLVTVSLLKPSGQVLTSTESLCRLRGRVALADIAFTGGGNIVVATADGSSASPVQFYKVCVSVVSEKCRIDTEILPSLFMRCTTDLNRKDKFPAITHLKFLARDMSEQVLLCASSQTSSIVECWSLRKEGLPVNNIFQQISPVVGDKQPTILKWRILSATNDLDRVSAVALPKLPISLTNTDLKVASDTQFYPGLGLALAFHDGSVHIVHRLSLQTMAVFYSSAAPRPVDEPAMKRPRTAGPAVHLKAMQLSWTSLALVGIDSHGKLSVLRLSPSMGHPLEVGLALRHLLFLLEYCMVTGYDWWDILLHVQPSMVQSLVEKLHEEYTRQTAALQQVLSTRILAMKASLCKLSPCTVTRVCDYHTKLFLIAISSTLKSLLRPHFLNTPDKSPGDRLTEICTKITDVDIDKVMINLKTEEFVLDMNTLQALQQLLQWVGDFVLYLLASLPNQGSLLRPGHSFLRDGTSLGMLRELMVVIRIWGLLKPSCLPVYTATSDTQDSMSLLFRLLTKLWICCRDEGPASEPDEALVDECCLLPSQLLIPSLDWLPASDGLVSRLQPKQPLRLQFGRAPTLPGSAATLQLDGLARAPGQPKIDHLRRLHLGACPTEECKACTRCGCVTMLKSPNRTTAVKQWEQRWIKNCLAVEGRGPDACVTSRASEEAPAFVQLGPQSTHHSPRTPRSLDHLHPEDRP
inactive: [1] 0.128 | [2] 0.101 | [3] 0.004 | [4] -0.262 | [5] -0.002 | [6] 0.031 | [7] 0.086 | [8] 0.05 | [9] 0.087 | [10] 0.06

KEAP1 (UniProt Q14145)
inactive: [1] -0.026 | [3] -0.034 | [4] -0.024 | [5] -0.017 | [6] 0.019 | [7] 0.033 | [8] 0.024 | [9] 0.056 | [10] 0.053
active: [2] -0.357

MCU (UniProt Q8NE86)
inactive: [1] -0.147 | [3] 0.014 | [4] 0.075 | [5] -0.082 | [6] -0.048 | [7] 0.011 | [8] 0.034 | [9] -0.045
active: [2] -0.249 | [10] -0.23

KRAS isoform 2 (UniProt P01116)
inactive: [1] 0.08 | [2] 0.026 | [3] -0.047 | [4] 0.027 | [5] -0.007 | [6] -0.073 | [7] 0 | [8] 0.038 | [9] 0.062 | [10] 0.141

MAGI1 (UniProt Q96QZ7)
inactive: [1] 0.041 | [2] 0.031 | [3] 0.026 | [4] -0.045 | [5] 0.005 | [6] 0.012 | [7] -0.041 | [8] 0.016 | [9] 0.014 | [10] -0.011

LTV1 (UniProt Q96GA3)
Sequence of UniProt Q96GA3 (Q96GA3 whole entry, looked up): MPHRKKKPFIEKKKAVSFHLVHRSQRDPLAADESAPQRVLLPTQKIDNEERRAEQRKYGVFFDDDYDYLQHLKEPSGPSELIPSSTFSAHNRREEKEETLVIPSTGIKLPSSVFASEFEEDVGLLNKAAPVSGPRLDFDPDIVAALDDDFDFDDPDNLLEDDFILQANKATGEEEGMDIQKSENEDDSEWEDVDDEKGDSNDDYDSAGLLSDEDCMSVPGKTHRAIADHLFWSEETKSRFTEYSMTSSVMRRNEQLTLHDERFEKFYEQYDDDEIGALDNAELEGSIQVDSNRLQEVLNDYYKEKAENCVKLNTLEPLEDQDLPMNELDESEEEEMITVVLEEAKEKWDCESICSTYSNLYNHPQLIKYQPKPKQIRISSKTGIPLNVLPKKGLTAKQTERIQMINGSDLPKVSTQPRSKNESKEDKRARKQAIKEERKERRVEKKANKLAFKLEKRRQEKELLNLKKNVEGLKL
inactive: [1] 0.09 | [2] 0.004 | [3] 0.06 | [4] -0.109 | [5] 0.021 | [6] 0.023 | [7] -0.049 | [8] -0.032 | [9] 0.189 | [10] 0.104

LYPLA2 (UniProt O95372)
inactive: [1] 0.049 | [2] -0.033 | [3] 0.018 | [5] 0.025 | [6] -0.05 | [7] 0.108 | [8] -0.021 | [9] -0.053 | [10] 0.098
active: [4] 0.521

LBR (UniProt Q14739)
Sequence of UniProt Q14739 (Q14739 whole entry, looked up): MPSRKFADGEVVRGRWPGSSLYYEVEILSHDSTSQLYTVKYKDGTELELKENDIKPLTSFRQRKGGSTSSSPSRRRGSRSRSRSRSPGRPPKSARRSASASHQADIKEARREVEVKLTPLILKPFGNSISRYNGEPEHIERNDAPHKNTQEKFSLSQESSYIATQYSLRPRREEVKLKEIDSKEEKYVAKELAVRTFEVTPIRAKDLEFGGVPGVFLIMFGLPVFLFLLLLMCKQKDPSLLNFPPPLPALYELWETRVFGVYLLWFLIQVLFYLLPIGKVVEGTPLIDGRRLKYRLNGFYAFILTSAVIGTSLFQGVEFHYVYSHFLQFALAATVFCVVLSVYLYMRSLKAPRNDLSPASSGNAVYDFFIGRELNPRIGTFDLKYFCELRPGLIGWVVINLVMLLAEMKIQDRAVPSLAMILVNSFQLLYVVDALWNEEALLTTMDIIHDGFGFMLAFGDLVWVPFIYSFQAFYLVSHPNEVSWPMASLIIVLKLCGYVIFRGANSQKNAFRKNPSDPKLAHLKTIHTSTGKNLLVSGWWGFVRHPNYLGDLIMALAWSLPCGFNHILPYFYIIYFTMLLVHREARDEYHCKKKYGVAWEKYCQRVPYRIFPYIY
active: [2] 0.552
inactive: [1] -0.036 | [3] 0.051 | [4] 0.022 | [5] -0.012 | [6] -0.071 | [7] 0.056 | [8] 0.086 | [9] -0.026 | [10] 0.099

MAPKAPK3 (UniProt Q16644)
inactive: [1] -0.084 | [2] 0.036 | [3] 0.003 | [4] 0.064 | [5] 0.048 | [6] 0.016 | [7] -0.015 | [8] 0.004 | [9] -0.14 | [10] -0.049

MAP3K4 isoform 2 (UniProt Q9Y6R4)
Sequence of UniProt Q9Y6R4 (Q9Y6R4 whole entry, looked up): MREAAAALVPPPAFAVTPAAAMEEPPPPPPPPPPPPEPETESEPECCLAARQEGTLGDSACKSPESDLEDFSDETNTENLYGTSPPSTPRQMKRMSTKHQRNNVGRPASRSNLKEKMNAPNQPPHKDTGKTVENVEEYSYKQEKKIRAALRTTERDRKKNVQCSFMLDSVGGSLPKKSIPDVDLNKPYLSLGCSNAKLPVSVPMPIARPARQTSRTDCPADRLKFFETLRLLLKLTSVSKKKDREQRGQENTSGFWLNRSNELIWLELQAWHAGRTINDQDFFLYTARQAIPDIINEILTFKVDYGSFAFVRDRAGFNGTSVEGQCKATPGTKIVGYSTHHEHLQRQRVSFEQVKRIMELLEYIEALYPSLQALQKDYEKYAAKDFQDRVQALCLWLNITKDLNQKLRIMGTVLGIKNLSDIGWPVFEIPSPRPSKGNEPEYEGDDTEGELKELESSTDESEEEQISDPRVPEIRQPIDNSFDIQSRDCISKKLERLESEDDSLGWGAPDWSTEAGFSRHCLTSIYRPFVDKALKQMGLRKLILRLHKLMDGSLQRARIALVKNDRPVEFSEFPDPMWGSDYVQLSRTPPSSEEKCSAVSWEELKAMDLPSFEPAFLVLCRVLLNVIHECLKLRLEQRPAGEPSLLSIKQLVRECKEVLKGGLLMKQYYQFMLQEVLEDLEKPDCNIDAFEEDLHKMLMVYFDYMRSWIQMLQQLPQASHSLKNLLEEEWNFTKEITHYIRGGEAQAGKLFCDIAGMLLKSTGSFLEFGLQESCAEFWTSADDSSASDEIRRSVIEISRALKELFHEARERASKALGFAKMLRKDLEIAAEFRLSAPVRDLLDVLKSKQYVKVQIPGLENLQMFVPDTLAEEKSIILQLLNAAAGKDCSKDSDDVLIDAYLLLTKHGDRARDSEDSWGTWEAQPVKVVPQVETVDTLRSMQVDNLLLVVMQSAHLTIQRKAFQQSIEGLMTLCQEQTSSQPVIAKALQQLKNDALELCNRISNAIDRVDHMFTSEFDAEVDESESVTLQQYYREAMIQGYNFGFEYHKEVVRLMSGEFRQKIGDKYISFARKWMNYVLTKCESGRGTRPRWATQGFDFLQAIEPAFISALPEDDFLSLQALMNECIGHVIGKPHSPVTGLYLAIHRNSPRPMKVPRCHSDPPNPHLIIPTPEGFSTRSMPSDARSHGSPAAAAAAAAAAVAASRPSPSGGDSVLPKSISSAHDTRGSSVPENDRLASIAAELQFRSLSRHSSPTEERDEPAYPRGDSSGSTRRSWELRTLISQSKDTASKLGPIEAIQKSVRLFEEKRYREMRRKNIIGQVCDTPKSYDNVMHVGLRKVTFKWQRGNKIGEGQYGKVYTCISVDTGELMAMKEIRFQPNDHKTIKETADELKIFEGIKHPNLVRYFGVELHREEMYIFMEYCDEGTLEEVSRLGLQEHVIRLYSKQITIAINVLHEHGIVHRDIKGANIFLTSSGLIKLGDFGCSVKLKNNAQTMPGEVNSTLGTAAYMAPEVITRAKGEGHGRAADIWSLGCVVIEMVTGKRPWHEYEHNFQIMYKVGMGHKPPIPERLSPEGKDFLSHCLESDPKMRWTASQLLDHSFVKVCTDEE
inactive: [1] 0.141 | [3] -0.013 | [4] 0.007 | [5] 0 | [7] 0.013 | [8] 0.018 | [9] -0.018 | [10] 0.024
active: [2] 0.398 | [6] -0.519

MAGEA9 (UniProt P43362)
Sequence of UniProt P43362 (P43362 whole entry, looked up): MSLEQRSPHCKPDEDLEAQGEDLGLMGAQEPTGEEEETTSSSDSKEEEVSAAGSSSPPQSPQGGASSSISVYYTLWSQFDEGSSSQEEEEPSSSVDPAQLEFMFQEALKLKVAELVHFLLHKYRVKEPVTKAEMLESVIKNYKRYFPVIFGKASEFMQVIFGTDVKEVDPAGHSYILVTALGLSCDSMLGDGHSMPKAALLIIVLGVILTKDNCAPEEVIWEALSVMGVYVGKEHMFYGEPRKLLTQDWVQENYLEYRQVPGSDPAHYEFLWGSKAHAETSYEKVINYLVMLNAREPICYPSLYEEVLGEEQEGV
inactive: [1] -0.11 | [3] -0.057 | [4] -0.044 | [5] -0.05 | [6] -0.088 | [7] 0.044 | [8] 0.038 | [9] -0.084 | [10] -0.116
active: [2] -0.39

MARK3 (UniProt P27448)
active: [10] -0.549
inactive: [1] -0.057 | [2] -0.078 | [3] 0.097 | [4] 0.019 | [5] -0.03 | [6] -0.019 | [7] 0.055 | [8] 0.049 | [9] 0.051

LMBRD1 (UniProt Q9NUN5)
inactive: [1] -0.073 | [2] 0.032 | [3] 0.015 | [4] 0.065 | [5] -0.01 | [6] -0.015 | [7] 0.015 | [8] -0.016 | [9] 0.133 | [10] -0.351

LMNB1 (UniProt P20700)
Sequence of UniProt P20700 (P20700 whole entry, looked up): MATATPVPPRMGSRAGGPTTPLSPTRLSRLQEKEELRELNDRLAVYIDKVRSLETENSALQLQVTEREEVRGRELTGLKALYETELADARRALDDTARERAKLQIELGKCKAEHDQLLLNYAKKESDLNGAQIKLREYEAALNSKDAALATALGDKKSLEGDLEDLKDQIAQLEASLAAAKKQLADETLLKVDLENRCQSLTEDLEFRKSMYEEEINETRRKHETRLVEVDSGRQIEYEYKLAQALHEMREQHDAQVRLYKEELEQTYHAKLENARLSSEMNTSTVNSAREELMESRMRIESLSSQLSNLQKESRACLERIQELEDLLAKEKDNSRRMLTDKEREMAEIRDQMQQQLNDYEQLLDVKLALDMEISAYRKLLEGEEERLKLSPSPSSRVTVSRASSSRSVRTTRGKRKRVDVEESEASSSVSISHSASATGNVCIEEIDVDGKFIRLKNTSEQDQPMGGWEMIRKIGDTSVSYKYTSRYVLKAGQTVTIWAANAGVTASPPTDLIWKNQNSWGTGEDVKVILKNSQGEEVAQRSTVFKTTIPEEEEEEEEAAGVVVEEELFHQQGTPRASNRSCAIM
active: [2] -0.308
inactive: [1] -0.045 | [3] 0.023 | [4] 0.037 | [5] -0.021 | [6] 0.115 | [7] 0.034 | [8] -0.049 | [9] -0.034 | [10] 0.026

LARP4 isoform 4 (UniProt Q71RC2)
inactive: [1] -0.016 | [2] -0.351 | [3] 0.117 | [4] -0.107 | [5] 0.005 | [6] 0.07 | [7] 0.009 | [8] 0.018 | [9] 0.137 | [10] -0.252

KLHL18 (UniProt O94889)
active: [4] 0.36
inactive: [1] 0.075 | [2] -0.178 | [3] -0.123 | [5] -0.038 | [6] -0.01 | [7] -0.073 | [8] -0.019 | [9] 0 | [10] 0.034
